Reference: PubChem BioAssay AID1159580 (chemical genetic matrix, 2015)
Where “and” joins values, the source holds several entries; their conditions need not be identical. Equal values may be shown once. In all, about 5,500 compounds went through this assay and about 2,000 (36%) were called active. Another 18% or so got no clear call; they are omitted. Cut-off read from the data, not from the text of the source: active = normalized growth mostly below about 0.91 (no sharp cut-off); inconclusive = no clear call, values can overlap the other calls; inactive = mostly above about 0.92. The list shows a part of the results.

Assay: chemical genetic growth profiling, strain panel (AID 1159580);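 note: tested at 20 µM; growth read once vehicle control cultures reached saturation at 30 °C; 1 = growth at the plate median or of vehicle wells; lower values mean less growth of the strain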
Conditions: S. cerevisiae deletion strains, growth OD

Measured: normalized growth

C=CCc1ccc2c(c1)OCO2
inactive: locus YAL021C, strain ccr4, stronger effect = lower value 1.02 | locus YAL026C, strain drs2, stronger effect = lower value 1.04 | locus YAL030W, strain snc1, stronger effect = lower value 1.01 | locus YBL061C, strain skt5, stronger effect = lower value 1.02 | locus YBR009C, strain hhf1, stronger effect = lower value 1.05 | locus YBR021W, strain FUR4, stronger effect = lower value 1.03 | locus YBR023C, strain chs3, stronger effect = lower value 1.03 | locus YBR171W, strain sec66, stronger effect = lower value 1.02 | locus YBR229C, strain ROT2, stronger effect = lower value 1.02 | locus YBR231C, strain swc5, stronger effect = lower value 1.01 | locus YBR279W, strain paf1, stronger effect = lower value 1.03 | locus YCL011C, strain gbp2, stronger effect = lower value 1.03 | locus YCL016C, strain dcc1, stronger effect = lower value 1.05 | locus YCL029C, strain bik1, stronger effect = lower value 0.99 | locus YCL061C, strain MRC1, stronger effect = lower value 1.06 | locus YCL069W, strain vba3, stronger effect = lower value 1.01 | locus YCR088W, strain abp1, stronger effect = lower value 1.02 | locus YDL005C, strain med2, stronger effect = lower value 1.02 | locus YDL035C, strain GPR1, stronger effect = lower value 1.03 | locus YDL040C, strain nat1, stronger effect = lower value 1.01 | locus YDL074C, strain BRE1, stronger effect = lower value 1.02 | locus YDL101C, strain DUN1, stronger effect = lower value 0.999 | locus YDL185W, strain tfp1, stronger effect = lower value 1.01 | locus YDL192W, strain arf1, stronger effect = lower value 0.99 | locus YDR001C, strain nth1, stronger effect = lower value 1.02 | locus YDR069C, strain doa4, stronger effect = lower value 1.03 | locus YDR101C, strain arx1, stronger effect = lower value 0.985 | locus YDR137W, strain rgp1, stronger effect = lower value 1.05 | locus YDR159W, strain sac3, stronger effect = lower value 0.976 | locus YDR162C, strain NBP2, stronger effect = lower value 1.01 | locus YDR195W, strain ref2 0.982 | locus YDR297W, strain sur2, stronger effect = lower value 1.01 | locus YDR318W, strain mcm21, stronger effect = lower value 0.996 | locus YDR334W, strain swr1, stronger effect = lower value 1.03 | locus YDR335W, strain msn5, stronger effect = lower value 1.02 | locus YDR388W, stronger effect = lower value 0.987 | locus YDR392W, strain spt3, stronger effect = lower value 0.965 | locus YDR502C, strain sam2, stronger effect = lower value 0.992 | locus YEL003W, strain gim4, stronger effect = lower value 1.02 | locus YEL037C, strain rad23, stronger effect = lower value 1.02 | locus YEL061C, strain CIN8 (second series), stronger effect = lower value 1.02 | locus YEL061C, strain CIN8, stronger effect = lower value 1 | locus YER015W, strain faa2, stronger effect = lower value 1.01 | locus YER016W, strain bim1, stronger effect = lower value 1 | locus YER110C, stronger effect = lower value 0.982 | locus YER111C, strain swi4, stronger effect = lower value 1.02 | locus YER155C, strain BEM2 (second series), stronger effect = lower value 0.956 | locus YER155C, strain BEM2, stronger effect = lower value 0.999 | locus YER167W, strain BCK2, stronger effect = lower value 1.02 | locus YFR010W, strain ubp6, stronger effect = lower value 1.05 | locus YGL078C, strain dbp3, stronger effect = lower value 0.993 | locus YGL086W, strain mad1, stronger effect = lower value 0.988 | locus YGL167C, strain pmr1, stronger effect = lower value 1.02 | locus YGL173C, strain kem1, stronger effect = lower value 1.02 | locus YGL227W, strain vid30, stronger effect = lower value 1.01 | locus YGL240W, strain doc1, stronger effect = lower value 0.972 | locus YGL248W, strain PDE1, stronger effect = lower value 1.01 | locus YGL253W, strain hxk2, stronger effect = lower value 1.04 | locus YGR135W, strain pre9, stronger effect = lower value 1.01 | locus YGR229C, strain SMI1, stronger effect = lower value 1.03 | locus YGR252W, strain gcn5, stronger effect = lower value 1.06 | locus YHR013C, strain ard1, stronger effect = lower value 1.06 | locus YHR027C, strain rpn1, stronger effect = lower value 1.02 | locus YHR030C, strain SLT2, stronger effect = lower value 1 and 0.954 | locus YHR079C, strain IRE1 (second series), stronger effect = lower value 0.989 | locus YHR079C, strain IRE1, stronger effect = lower value 0.965 | locus YHR094C, strain hxt1, stronger effect = lower value 0.981 | locus YHR129C, strain ARP1, stronger effect = lower value 1 | locus YHR142W, strain chs7, stronger effect = lower value 1.07 | locus YHR200W, strain rpn10, stronger effect = lower value 0.99 | locus YIL066C, strain RNR3, stronger effect = lower value 1.02 | locus YIL073C, strain SPO22, stronger effect = lower value 1.01 | locus YIL125W, strain kgd1, stronger effect = lower value 0.988 | locus YIR030C, strain dcg1, stronger effect = lower value 0.988 | locus YJL092W, strain hpr5, stronger effect = lower value 1.03 | locus YJL095W, strain BCK1 (second series), stronger effect = lower value 1.03 | locus YJL095W, strain BCK1, stronger effect = lower value 1.01 | locus YJL115W, strain asf1, stronger effect = lower value 1.02 | locus YJL129C, strain trk1, stronger effect = lower value 1.01 | locus YJL134W, strain LCB3, stronger effect = lower value 1 | locus YJL154C, strain vps35, stronger effect = lower value 1.01 | locus YJL164C, strain tpk1, stronger effect = lower value 1.04 | locus YJL166W, strain qcr8, stronger effect = lower value 1.04 | locus YJL168C, strain set2, stronger effect = lower value 0.987 | locus YJL187C, strain SWE1 (second series), stronger effect = lower value 1.01 | locus YJL187C, strain SWE1, stronger effect = lower value 1.03
active: locus YAL013W, strain DEP1, stronger effect = lower value 0.863
